# Data reported in PubChem BioAssay AID2546 (National Center for Advancing Translational Sciences (NCATS), 2010).
# The campaign covered roughly 310,000 compounds. About 11,000 (3.5%) were called active. A call without a number means that no potency is given here. About 8% were inconclusive and are not listed. The full list was thinned out, with actives kept by preference. Unmarked numbers belong to inactive results. Calls come from the whole dose curve; as a rule, active = well fitted inhibition curve with a large enough effect; inconclusive = small, poorly fitted or top-dose-only effect, or effect the other way; inactive = flat fitted curve, though single readings scatter.
# Assay: VP16 counterscreen qHTS for inhibitors of ROR gamma transcriptional activity;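 note: Gal4-VP16 expression switched on by copper sulfate through the metallothionein promoter; nearly all actives have a fitted effect of over 50% in size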
# Conditions: Drosophila S2 Gal4-VP16 UAS-luciferase, luminescence, 20 h; series mostly up to 53.6 µM
# Text: NIH Molecular Libraries Probe Production Network [MLPCN]
# NIH Chemical Genomics Center [NCGC]
# Assay Provider: Dan Littman, New York University
# The retinoic acid-related orphan receptor (ROR) gamma is a transcription factor that has a central role in the differentiation of Th17 cells, a subset of T helper cells that secrete the inflammatory cytokines IL-17, IL-17F, and IL-22. Th17 cells have been implicated in graft versus host disease, autoimmune disease and asthma. ROR gamma is induced in naive T helper cells in the presence of TGF-beta combined with IL-6, IL-21, or IL-23, and thereafter directs the expression of the Th17 lineage cytokines. To identify nonspecific inhibitors, a Drosophila Schneider cell line was stably transfected with two vectors: a gene expressing a fusion of the Gal4 DNA binding domain and VP16 transactivation domain under the control of the metallothionine promoter and a Photinus luciferase reporter regulated by the Gal4 binding site enhancer, UAS. […] Small molecule inhibitors that inhibit components common to the RORgt and VP16 assays, such as the Gal4 DNA binding domain or the UAS luciferase reporter, will be active in both assays and thus scored as nonspecific.
# For screening, 600 cells in 4 uL/well were dispensed into white solid 1536-well plates (Grenier) using a solenoid-based dispenser. Following transfer of 23 nL compound or DMSO vehicle by a pin tool, the plates were incubated 1 hr at ambient temperature, and 1 uL/well copper sulfate (700 uM final concentration) was added. The plates were centrifuged 15 s at 1000 RPM and incubated 20 hr at ambient temperature. After addition of 1.5 uL Photinus luciferase detection reagent, the plates were incubated 10 min at ambient temperature and then read by a ViewLux (Perkin Elmer) to detect luminescence.
# Potency is the fitted concentration of half-maximal effect.
Compound,Potency,"activity, negative = inhibition"
Cc1nn(-c2ccccc2)c(Cl)c1/C=N/NC(=O)c1nn(C)cc1[N+](=O)[O-],inactive,–
COc1ccc(C(=O)Nc2ccccc2C(=O)NCc2ccco2)cc1,inactive,–
COc1ccc(-n2c(-c3ccc(OC)c(OC)c3)n[nH]c2=S)cc1,inactive,–
COc1ccc(CCNC(=O)c2cnc(Cl)c(Cl)c2)cc1,inactive,–
CCn1c(C(C)NC(=O)c2ccc(C)cc2)n[nH]c1=S (centres undefined),inactive,–
COc1ccccc1-c1sc2ccccc2c1-c1ccc(C(C)=O)cc1,inactive,–
Cc1cc(NC(=O)CCN2CCN(Cc3ccccc3)CC2)ccc1Br,inactive,–
COc1ccc(-c2nnc(SCC(=O)c3cccs3)o2)c(OC)c1,inactive,–
CN(C)CCn1c(=S)[nH]c2ccc(Cl)cc2c1=O,inactive,–
CCc1ccc(NC(=O)CS(=O)CC(=O)NCCCc2ccccc2)cc1 (centres undefined),inactive,–
COc1ccc(CNc2ncnc3ccccc23)cc1,7.08 µM (active),–
COc1cc(-c2n[nH]c(=S)n2Cc2ccccc2)cc(OC)c1OC,inactive,–
CCN(CC)CCN(C(=O)c1ccc(S(=O)(=O)N2CCOCC2)cc1)c1nc2cc3c(cc2s1)OCCO3,inactive,–
O=C(N/N=C/c1c[nH]c2ccccc12)c1ccccc1O,6.31 µM (active),–
O=C(CCc1nnc(Cc2ccc3c(c2)OCO3)o1)NCCc1ccccc1Cl,inactive,–
CC(C)c1ccc(S(=O)(=O)NC2CCCC2)cc1,inactive,–
Cc1nnc(SCC(=O)N/N=C/c2cn(-c3ccccc3)nc2-c2ccc(F)cc2)n1-c1ccccc1,inactive,–
O=C(CSc1ccc(-c2ccc(Br)cc2)nn1)NCC1CCCO1 (centres undefined),inactive,–
O=C(NCCc1ccccc1)c1ccc(OCCOc2ccccc2)cc1,inactive,–
O=C(COC(=O)/C(=C/c1cccs1)c1cccs1)NCc1ccccc1Cl,0.631 µM (active),–
CCOC(=O)/C(C#N)=C/c1ccc(N2CCCCC2)cc1,inactive,–
Cc1[nH]nc(-c2ccc(OCc3cnn(-c4ccccc4)c3)cc2O)c1Oc1ccc(Cl)cc1,3.98 µM (active),–
COc1ccc(C(=O)NC(=S)N2CCNC(=O)C2CC(=O)OC(C)C)cc1 (centres undefined),10 µM (active),–
Cc1ccc(-n2nc3cc(Cl)c(NC(=O)c4ccco4)cc3n2)cc1,inactive,–
COc1ccccc1C1C2=C(COC2=O)Nc2cc3c(cc21)OCO3 (centres undefined),inactive,–
CCC(CC)COC(=O)C1=C(C)NC(=O)NC1c1ccc([N+](=O)[O-])cc1 (centres undefined),inactive,–

Compound,Potency,"activity, negative = inhibition"
Cc1ccc(NC(=S)Nc2ncccc2C)c(C)c1,7.08 µM (active),–
CC1CCCCC1NC(=O)c1cn(C)c2ccc(S(=O)(=O)N3CCOCC3)cc2c1=O (centres undefined),inactive,–
CCCN1CNC(=S)N(CCc2ccccc2)C1,3.16 µM (active),–
O=C(Nc1cccc(Cl)c1N1CCOCC1)c1cccnc1,inactive,–
Cc1[nH]n(-c2ccccc2)c(=O)c1/C=N/NC(=O)c1ccoc1C,1 µM (active),–
Clc1nc(NC2CCCC2)nc(N2CCOCC2)n1,inactive,–
Cc1ccc(-n2[nH]c(C)c(/C=N/N3C(=O)c4cccc5cccc(c45)C3=O)c2=O)cc1,12.6 µM (active),–
Cc1cc(C)cc(N(CC(=O)NC2CCCC2)C(=O)CCC(=O)Nc2cc(C)on2)c1,inactive,–
CC(=O)Nc1cccc(Nc2nc(-c3cccs3)nc3ccccc23)c1,inactive,–
Cc1cc(C(=O)Cn2cnc3cc([N+](=O)[O-])ccc3c2=O)c(C)n1CC1CCCO1 (centres undefined),inactive,–
CCOC(=O)c1c(C)[nH]c2c1-c1ccccc1C(=O)C2=O,2.82 µM (active),–
CCn1c2ccccc2c2cc(NC(=O)CNC)ccc21,inactive,–
c1ccc2[nH]c(-c3nc4ccccc4[nH]3)nc2c1,10 µM (active),–
S=C(Nc1ccc(Cl)cc1Cl)N1CCCC1,inactive,–
COc1cccc2cc(C(=O)NCc3ccc(C)cc3)c(=N)oc12,inactive,–
CCOC(=O)C1(Cc2ccccc2C)CCCN(C(=O)c2ccc(COC)o2)C1 (centres undefined),inactive,–
CCOC(=O)[C@@H]1[C@H]2COc3cc(OC)ccc3[C@@H]2N2C(=O)N(c3cccc(C)c3)C(=O)[C@@]12C,inactive,–
CCOC(=O)[C@H]1[C@H]2COc3cc(OC)ccc3[C@@H]2N2C(=O)N(c3ccc(Br)cc3)C(=O)[C@@]12C,inactive,–
Cc1c(Cl)cccc1NC(=O)NCCCN1CCCC1=O,inactive,–
O=C(COC(=O)c1n[nH]c2ccccc12)NCc1ccccc1,inactive,–
CCc1ccc(NC(=O)CCNS(=O)(=O)c2cccs2)cc1,inactive,–
COc1ccc(NC(=O)Cn2ncn3c(cc4ccccc43)c2=O)c(OC)c1OC,inactive,–
Brc1ccc(-c2noc(-c3ccccc3)n2)o1,inactive,–
COc1cccc(CNS(=O)(=O)c2ccc3c(c2)CC(C)N3C(C)=O)c1 (centres undefined),inactive,–
O=C(CSc1ccc(-c2ccccn2)nn1)Nc1ccccc1,inactive,–
O=C(NCCN1CCCC(O)C1)c1cc(COc2c(F)cccc2F)on1 (centres undefined),inactive,–

Compound,Potency,"activity, negative = inhibition"
COc1ccc2nc(Nc3nc(-c4ccncc4)cs3)sc2c1,inactive,–
Cc1[nH]c(C)c(S(=O)(=O)N2CCN(c3cccc(C(F)(F)F)c3)CC2)c1C(=O)N1CCCC1,inactive,–
CCC(C)c1ccc(NC(=S)NCc2ccccn2)cc1 (centres undefined),8.91 µM (active),–
NC(=O)c1cc(S(=O)(=O)N2CCCC2)ccc1OCc1ccc(F)cc1,inactive,–
Cc1ccc(C)c(NC(=O)c2cc(-c3cc(C)cc(C)c3O)n[nH]2)c1,inactive,–
O=C(NC1CCCCCCC1)c1cccs1,inactive,–
Cc1ccc2c(c1)N(CC(=O)N1CCOCC1)C(=O)CO2,inactive,–
CC(=O)c1ccc(N2CCN(C(=O)CCNC(=O)Cn3ccc4ccccc4c3=O)CC2)cc1,inactive,–
C=CCn1c(=O)c(C(=O)NCc2ccc3c(c2)OCO3)c(O)c2ccccc21,inactive,–
COc1ccc(OCC(O)CNCCNc2nccc(C(F)(F)F)n2)cc1 (centres undefined),inactive,–
O=C(Nc1nnc(C2=COCCO2)o1)c1ccc([N+](=O)[O-])s1,3.16 µM (active),–
CCNC(=O)N1c2ccccc2Sc2ccccc21,–,-17% [at 10 µM]
O=C(CC(=O)Nc1ccc(Cl)c(Cl)c1)N/N=C/c1ccc(O)cc1,inactive,–
O=S(=O)(NCc1ccccn1)c1ccc(F)cc1,inactive,–
O=C(c1cc(COc2ccc(F)c(F)c2)on1)N1CCOCC1,inactive,–
COc1ccc(OC)c(NC(=O)c2ccc3c(c2)C(=O)N(c2ccc(OC(C)=O)cc2)C3=O)c1,inactive,–
Cc1cccc(NC(=O)c2sc3nc(N4CCOCC4)c4c(c3c2N)CCCC4)c1,inactive,–
C=CCN1C(=O)C(Cc2cccc(Cl)c2)S/C1=N/N=C/c1ccco1 (centres undefined),inactive,–
CCN(CC)CCn1c(=S)[nH]c2ncccc2c1=O,inactive,–
CN(C)c1ccc(-n2cccc2/C=N/n2cnnc2)cc1,14.1 µM (active),–
CCOC(=O)[C@@H]1[C@H]2COc3ccc(Br)cc3[C@H]2N2C(=O)N(c3ccc(Cl)cc3)C(=O)[C@@]12C,inactive,–
Cc1ccc(S(=O)(=O)CC(=O)Nc2nnc(C)s2)cc1,inactive,–
CCOc1cc(-c2noc(CCCC(=O)NC3CCCCC3)n2)ccc1OC,inactive,–
CCn1c(CC(=O)Nc2ccccc2)nnc1SCC(=O)N1CCOCC1,inactive,–
Cc1cc(-c2n[nH]c(=S)n2/N=C/C(Br)=C/c2ccccc2)n[nH]1,11.2 µM (active),–
Cc1ccccc1C(=O)Nc1ccc(N2CCCCCC2)cc1,inactive,–

Compound,Potency,"activity, negative = inhibition"
C=CCNC(=O)CSc1nc2scc(-c3ccco3)c2c(=O)n1CC=C,inactive,–
COc1ccc(/C=C/C2=CC(C)(C)NC(=S)N2)c(OC)c1,3.55 µM (active),–
COc1cc2c(cc1OC)C(c1ccccc1Br)NC(=O)C2 (centres undefined),inactive,–
COCCN(CCOC)S(=O)(=O)c1ccc(C(=O)Nc2nc3c(s2)CCc2ccccc2-3)cc1,12.6 µM (active),–
C/C(=N/NC(=O)c1ccc(Br)o1)c1ccc(C)o1,inactive,–
CCOC(=O)N1CCN(Cc2nc3cc(NC(=O)CC)ccc3n2CC)CC1,inactive,–
COc1ccccc1-c1nnc(NC(=O)c2ccc3ncsc3c2)o1,0.501 µM (active),–
O=C1C=CC(=O)N1c1ccc(N2CCCCC2)cc1,8.91 µM (active),–
CCOc1ccc(-n2c(SCC(=O)OC)nc3sc4c(c3c2=O)CCN(C)C4)cc1,inactive,–
Cc1cc(C(=O)NCCCc2ccccc2)no1,inactive,–
COc1ccc(NC(=O)c2nc(-n3nc(C)cc3C)ccc2Cl)cc1Cl,inactive,–
CCOC(=O)c1c(C)[nH]c(C)c1S(=O)(=O)NCCCc1ccco1,inactive,–
NC(=O)c1c(NC(=O)c2ccccc2)sc2c1CCCC2,inactive,–
Cc1cc2c(c(=O)n1Cc1ccccc1)C1O[C@](CCCCN3C(=O)c4ccccc4C3=O)(Cc3ccccc31)O2,–,-4.77% [at 10 µM]
COc1ccc(Sc2nc(-c3ccccc3)ncc2OC)cc1,inactive,–
CC1CCN(S(=O)(=O)c2ccc3[nH]c(=O)ccc3c2)CC1,inactive,–
COc1ccc(-n2ncc3c2CC(C)(C)CC3NC(=O)CCc2c(C)noc2C)cc1 (centres undefined),inactive,–
Cc1ccccc1C(=O)N1CCN(c2ccc(NC(=O)c3cccs3)cc2)CC1,inactive,–
S=C1NC(c2ccccc2)=NCN1c1ccc(Br)cc1,20 µM (active),–
O=S(=O)(c1ccc(Br)cc1)c1nc(-c2ccccc2)oc1N1CCOCC1,inactive,–
COc1cccc(/C=N/NC(=O)c2[nH]nc3c2CCc2ccccc2-3)c1O,0.794 µM (active),–
Cc1ccc(C)c(N2CCN(C(=O)CCCCn3c(=O)[nH]c4ccccc4c3=O)CC2)c1,inactive,–
Cc1c(Cl)c([N+](=O)[O-])nn1CCCC(=O)Nc1cc(Cl)ccc1Cl,inactive,–
COc1ccccc1N(C)C(=O)c1cc(S(=O)(=O)N2CCc3ccccc32)cn1C,inactive,–
O=c1c2ccccc2nc2n1C1(CCCCC1)Cc1ccccc1-2,inactive,–
CC(C)NC(=O)COCc1cc(-c2ccc3c(c2)OCO3)on1,inactive,–
